AMA1-RON2 inh: qHTS for Inhibitors of AMA1-RON; Towards Development of Antimalarial Drug Lead: Primary Screen; Potency, µM (top dose mostly 58.2 µM), for inactives: top-dose activity change, negative = inhibition, actives largely listed as inhibitors; Plasmodium falciparum AMA1 (3D7) - RON2 peptide interaction; AlphaScreen AMA1-biotinylated RON2 peptide binding; 360,000 tested, 0.2% active; active means well fitted inhibition curve with a large enough effect; inconclusive means small, poorly fitted or top-dose-only effect; inactive means no such curve, though single readings can be large or run the other way;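 further: potency means the concentration at half of the fitted maximal effect; 0% = vehicle wells and -100% = peptide control; nearly all actives have a fitted effect of over 45% in size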
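AMA1 (3D7) with his tag at 25 nM final met compounds first, then biotinylated RON2 peptide at 25 nM; detection used donor plus acceptor beads, 10 µg/mL apiece, read by AlphaScreen after 30 min at room temperature.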
Shiga inhibitor: A qHTS for Small Molecule Inhibitors of Shiga Toxin. 290,000 tested, 9.2% active. inhibition, % at 38.7 µM. AID 2315, 2010. Vero cells, Shiga toxin protein synthesis inhibition reporter; in the data active means inhibition mostly above about 28%, no sharp cut-off; inactive means mostly below about 43%; further: 0% is about no effect
CHX counter: Cycloheximide Counterscreen for Small Molecule Inhibitors of Shiga Toxin | 300,000 tested, 12% active | cell reporter, cycloheximide protein synthesis inhibition counterscreen | max response, %; in the data active means max response mostly above about 13%, no sharp cut-off; inactive means mostly below about 14%; further: read at 38.3 µM for the half of the compounds with a filed dose; 0% is about no effect
Marburg entry inh: qHTS for inhibitors of binding or entry into cells for Marburg Virus | Marburg virus pseudotyped entry inhibition, cell reporter | 300,000 tested, 1.8% active | Potency, µM (highest dose often 37.8 µM), inactives show at the top dose activity change, negative = inhibition, usual class: inhibitors | AID 540276, 2011; calls by dose curve; tested in HEK293 cells; further: potency means the concentration at half of the fitted maximal effect; on the % scale 0 is the no-effect control and ±100 the full control effect
Lassa entry inh: qHTS for Inhibitors of binding or entry into cells for Lassa Virus; Potency, µM (titrated, usually from 37.9 µM), for inactives: at the top dose activity change, negative = inhibition, actives largely listed as inhibitors; 300,000 tested, 1.2% active; AID 540256, 2011; Lassa virus pseudotype entry inhibition, cell reporter; calls by dose curve; tested in HEK293 cells; further: potency means the concentration at half of the fitted maximal effect; on the % scale 0 is the no-effect control and ±100 the full control effect; nearly all actives have a fitted effect of over 50% in size
* marks the source's active call; other numbers are inactive results; ? = inconclusive; / = no result given; [ ] = remark or other dose. This excerpt belongs to a sample that is enriched for hits.

SMILES | AMA1-RON2 inh | Shiga inhibitor | CHX counter | Marburg entry inh | Lassa entry inh
O=C(NCc1ccccc1Br)c1cnc2sc(N3CCCCCC3)nn2c1=O | / | / | / | / | -1.6%[46.1 µM]
CCC(COC)NC(=O)CCc1nnc(Cc2c[nH]c3ccccc23)o1 (stereo not given) | -0.6% | 1.7 | -2.0 | / | /
Nc1ccc2oc(-c3ccccc3Br)nc2c1 | / | / | / | ? | 14.0%[46.1 µM]
O=[N+]([O-])c1ccc(-c2ccc(S(=O)(=O)NCCN3CCCC3)cc2)cc1 | 5.1% | -12.6 | -2.4 | 18.3µM* | ?
CCOC(=O)c1ccccc1NC(=O)c1cccs1 | 3.2% | -16.7 | -8.0 | -21.2% | -20.7%
CC(C)(C)C1CCC(=NNC(=O)CN(c2ccccc2)S(C)(=O)=O)CC1 (stereo not given) | 35.3% | 89.9* | 43.0* | 4.8% | 11.1%
Cc1ccc(N/C=C2\C(=O)C3(C)CCC2C3(C)C)cc1C (stereo not given) | 11.7% | 27.1 | 20.9* | -25.5%[46.1 µM] | -24.5%
CC(=O)c1cn(Cc2ccccc2C#N)c2ccccc12 | 0.8% | 24.0 | 6.0 | ? | 3.55µM*
COC(=O)c1sc(NC(=O)c2oc3ccccc3c2C)nc1C | 8.2% | 37.6* | 28.1* | 0.4% | ?
Cc1nn2c(NCc3ccccn3)cc(C(C)C)nc2c1-c1ccccc1 | 106.3% | -4.9 | 1.0 | / | /
Cc1cc(C)c2c(N)c(-c3nc4ccccc4[nH]3)sc2n1 | 10.4% | 80.7* | 44.6* | -29.7% | ?
O=C(NCc1ccccc1)c1nc2ccccc2s1 | 20.4% | 37.2 | 23.2* | -1.1% | -21.2%
COc1ccccc1N(CC(=O)Nc1ccc(Br)cc1F)S(=O)(=O)c1cccs1 | -12.0% | / | / | ? | ?
NC(=O)c1c(NC(=S)Nc2ccc(F)cc2)sc2c1CCCC2 | 70.0% | 39.7 | 17.5* | 6.7%[46.1 µM] | -19.7%
O=c1c2cc(NC(=S)NCc3cccnc3)ccc2nc2n1CCCCC2 | 8.0% | 69.3 | 22.5* | ? | 0.2%[46.1 µM]
CCOC(=O)N1CCC(n2c(SCC(=O)NCCc3ccc(S(N)(=O)=O)cc3)nc3ccccc3c2=O)CC1 | -3.5% | -3.9 | -2.0 | -7.2%[46.1 µM] | 9.5%
O=c1c2cc(N3CCOCC3)ccc2[nH]c(=S)n1Cc1ccc(Cl)cc1 | 52.8% | 40.3* | 76.3* | 4.0% | ?
Cc1ccc(CN2CCN(C3CCN(C(=O)Nc4ccc(C)cc4Cl)CC3)C(=O)C2=O)cc1 | / | / | / | / | -9.7%[46.1 µM]
C/C(=N/NS(=O)(=O)c1ccc(F)cc1)c1ccncc1 | 5.9% | -6.0 | -2.7 | -0.3%[46.1 µM] | 26.0%[46.1 µM]
CN(Cc1ccccc1)C(c1ccnc2ccccc12)c1nnnn1-c1ccc2c(c1)OCCO2 (stereo not given) | -1.4% | / | / | / | /
Clc1ccc(-c2cc(C3CCNCC3)[nH]n2)cc1 | 4.3% | -2.8 | 14.4 | ? | -22.2%
Cc1cc(C(=O)CN2C(=O)c3ccccc3C2=O)c(C)n1Cc1cccs1 | -8.3% | 12.5 | 25.9* | 6.51µM* | -48.2%[14.3 µM]
COc1cc(NC(=O)Cn2c(=O)n(-c3ccccc3)c(=O)c3c4c(sc32)CCCC4)cc(OC)c1 | / | / | / | -1.5%[46.1 µM] | 15.7%[46.1 µM]
COc1ccc(NC(=O)NCCCCc2ccccc2)cc1 | -14.8% | 49.7 | 22.4* | / | /
COC(=O)c1sccc1S(=O)(=O)N(CC(=O)NCc1ccc(C)cc1)c1ccc(C)c(C)c1 | / | / | / | / | -20.8%[46.1 µM]
SMILES | AMA1-RON2 inh | Shiga inhibitor | CHX counter | Marburg entry inh | Lassa entry inh
COc1ccc(CN(C(=O)/C=C/c2ccccc2Cl)C2CCS(=O)(=O)C2)cc1 (stereo not given) | 4.7% | 54.1 | 34.4* | / | /
COc1cc(/C=N/NC(=O)c2cc(-c3ccccc3OC(C)C)nc3ccccc23)ccc1O | 1.1% | 18.7 | 17.0 | 4.61µM* | 5.8µM*
Fc1ccc2nc(C3CCN(Cc4nc(CC5CC5)no4)CC3)[nH]c2c1 | -14.6% | 8.4 | 15.2* | -1.4%[46.1 µM] | 10.8%[46.1 µM]
O=C(NCc1ccco1)C1CCN(C(=O)c2ccc(Cl)cc2)CC1 | -7.2% | / | / | / | /
O=C(CCc1nnc(-c2ccsc2)o1)N1CCc2c(Cl)cccc2C1 | -5.3% | 104.4* | 30.2* | / | /
O=C(COc1cccc2ccccc12)Nc1nc2ccccc2[nH]1 | 97.1% | -1.7 | 1.9 | 0.1% | 6.1%
COc1ccc(/C=N/N=C2/NC(=O)C(CC(=O)O)S2)cc1OCc1ccccc1Cl (stereo not given) | -2.9%[2.32 µM] | -10.5 | -1.5 | -26.0% | -12.7%

Screens deposited in PubChem by National Center for Advancing Translational Sciences (NCATS).
